# Test results from PubChem BioAssay.
# The source made the active and inactive calls.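 Rule for the calls, unless noted: active = inhibition at or above 50% at 10 µM; inactive = inhibition below 50%.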
# Tests used:
# [1] = inhibitors of TNFa-induced NFkB p65 translocation, primary screen, imaging, HUVEC, MLSMR starter and 10KST1 sets (AID 438;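 active = inhibition above 20% together with a positive visual image hit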;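 note: compound added about 3h40 before a 20 min TNFalpha stimulation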;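 for inhibition: signal is the nuclear over cytoplasmic p65 intensity ratio per well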); details: HUVEC TNFa-induced p65 nuclear translocation; cell count: measured here: nuclei count (cytotoxicity indicator), at 2.08 µM; inhibition: at 2 µM, stronger effect = higher value, 0% TNFa-plus-vehicle, 100% no-TNFa wells
# [2] = inhibitors of mutant huntingtin aggregation, primary screen, imaging, exon1htt(103Q)mCFP cells, high-content imaging (AID 483;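 active = visual image review flags a hit and inhibition of aggregation exceeds 20%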;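 note: compound exposure lasted 3 days before fixation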;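 for nuclei count: percent of the per-plate median nuclei count of sample wells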); details: exon1htt(103Q)mCFP cell line, aggregate imaging, at 2 µM; inhibition of aggregation: stronger effect = higher value; nuclei count: measured here: cell count, toxicity
# [3] = inhibitors of E-selectin induction by TNFa, primary screen, imaging, HUVEC, immunofluorescence, MLSMR starter and 10KST1 sets (AID 487;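 active = visually confirmed hit in the image check and inhibition above 20%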;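 for inhibition: signal is fraction of cell area covered by stained E-selectin grains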;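 for nuclei count: 100% = median nuclei count of all wells on the same plate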); details: HUVEC TNFalpha-induced E-selectin immunofluorescence imaging, at 2 µM; inhibition: stronger effect = higher value; nuclei count: measured here: cell number, toxicity
# [4] = molecular target: Voltage-gated potassium channel subunit beta-2 (Rattus norvegicus) (UniProt P62483); test: KvBeta enzyme negative modulators, primary screen, biochemical, NADPH fluorescence (AID 622;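 active = fluorescence slope higher than the sample average by over 3 SD, cut at about -0.22 in these data, passing the limit was not always enough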;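 note: slope of raw intensity against log time taken from 70 to 1610 s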); details: recombinant KvBeta, 4-cyanobenzaldehyde reduction, at 10 µM, stronger effect = higher value
# Chain of Voltage-gated potassium channel subunit beta-2 (Rattus norvegicus) (P62483 whole entry, looked up): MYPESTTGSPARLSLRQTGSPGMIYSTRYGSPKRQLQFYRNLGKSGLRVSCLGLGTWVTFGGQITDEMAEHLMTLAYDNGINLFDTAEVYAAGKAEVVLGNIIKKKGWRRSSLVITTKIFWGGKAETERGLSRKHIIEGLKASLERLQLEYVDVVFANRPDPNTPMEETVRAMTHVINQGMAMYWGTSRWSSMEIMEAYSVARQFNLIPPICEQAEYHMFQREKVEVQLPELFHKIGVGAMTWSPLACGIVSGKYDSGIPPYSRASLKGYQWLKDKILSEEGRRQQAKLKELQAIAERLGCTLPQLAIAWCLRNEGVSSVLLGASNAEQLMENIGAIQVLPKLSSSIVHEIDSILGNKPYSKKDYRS
# [5] = molecular target: Voltage-gated potassium channel subunit beta-2 (Rattus norvegicus) (UniProt P62483); test: KvBeta positive modulators, primary screen, biochemical, NADPH fluorescence (AID 623;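 active = NADPH fluorescence slope more negative than the mean of all samples by about 3 SD, 99.7% confidence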;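 note: fluorescence intensity change per second fitted from 20 to 320 s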); details: Recombinant KvBeta, NADPH fluorescence decrease slope, 10 min; at 10 µM; stronger effect = lower value
# [6] = molecular target: Alpha-2C adrenergic receptor (Homo sapiens) (UniProt P18825); test: modulators of alpha2C/GIRK thallium flux, primary screen, cell-based, HEK293 alpha2C/GIRK1/2 (AID 624;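 active = fluorescence slope after compound addition differing from the mean of all screened samples at 99.7% confidence, in either direction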;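 note: slope of fluorescence ratio to pre-addition baseline per second over 15 to 24 s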); details: thallium flux BTC fluorescence, at 10 µM, actives lie on both sides
# Chain of Alpha-2C adrenergic receptor (Homo sapiens) (P18825 whole entry, looked up): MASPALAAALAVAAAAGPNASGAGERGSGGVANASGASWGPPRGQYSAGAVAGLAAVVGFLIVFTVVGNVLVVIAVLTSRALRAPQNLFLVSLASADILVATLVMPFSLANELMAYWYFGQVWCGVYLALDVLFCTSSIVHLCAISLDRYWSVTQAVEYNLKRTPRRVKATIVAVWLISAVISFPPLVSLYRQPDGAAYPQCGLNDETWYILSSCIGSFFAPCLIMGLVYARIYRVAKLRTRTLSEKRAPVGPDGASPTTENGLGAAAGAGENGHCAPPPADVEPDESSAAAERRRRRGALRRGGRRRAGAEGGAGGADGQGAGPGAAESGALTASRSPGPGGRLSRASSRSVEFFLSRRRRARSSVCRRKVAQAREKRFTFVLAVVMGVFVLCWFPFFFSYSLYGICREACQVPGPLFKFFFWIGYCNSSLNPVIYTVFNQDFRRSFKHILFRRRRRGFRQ
# [7] = inhibitors of Sendai virus-induced IRF3 signaling, primary screen, TLR/RLR signaling modifier project, cell-based, Sendai virus stimulus, luciferase, 10K MLSCN set (AID 602276); details: HEK293 RL24 IRF3 luciferase reporter, at 10 µM, stronger effect = higher value;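 note: firefly luciferase from ISG56 promoter only with Renilla not read in this screen; 0% = Sendai virus plus DMSO and 100% = medium plus DMSO without virus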
# [8] = inhibitors of poly I:C-induced TLR3 signaling, primary screen, cell-based, poly I:C stimulus, luciferase, 10K MLSCN set (AID 602277;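 active = inhibition of the reporter signal at or above 50%; inactive = inhibition below 50%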); details: HEK293-TLR3 RL24 IRF3 luciferase reporter, at 10 µM, stronger effect = higher value
Compound,cell count [1],inhibition [1],inhibition of aggregation [2],nuclei count [2] [%],inhibition [3],nuclei count [3] [%],fluorescence slope [4],NADPH fluorescence slope [5],slope [6],inhibition [7],inhibition [8]
CSc1nc(C)c(C(=O)Nc2ccccc2)c(C)c1C#N,761,-11.2% (inactive),-5.9% (inactive),103,-40.9% (inactive),118,-0.483 (inactive),-2.5e-05 (inactive),0.00491 (inactive),16.8% (inactive),18.5% (inactive)
COc1ccccc1N1CCN(C(=O)c2c(-c3c(Cl)cccc3Cl)noc2C)CC1,652,-11.7% (inactive),3.7% (inactive),90.6,-24.6% (inactive),110,-0.377 (inactive),-2.9e-05 (inactive),0.00504 (inactive),18.3% (inactive),38.3% (inactive)
O=S(=O)(c1cccs1)N1CCN(C/C=C/c2ccccc2)CC1,359,2.4% (inactive),-19.8% (inactive),108,62.2% (inactive),94.8,-0.492 (inactive),-4.5e-05 (inactive),0.00442 (inactive),10.2% (inactive),9.74% (inactive)
O=S(=O)(Nc1ccn(-c2ccccc2)n1)c1ccc(Br)cc1,395,-1.6% (inactive),20.2% (inactive),98,-35.6% (inactive),119,-0.413 (inactive),0.000106 (inactive),0.00791 (inactive),10.7% (inactive),17.4% (inactive)
O=c1sc(Nc2ccccc2)nc2ccsc12,323,-9.8% (inactive),-0.2% (inactive),91.4,-36.8% (inactive),122,-0.334 (inactive),-2.1e-05 (inactive),0.00308 (inactive),-17.1% (inactive),-57.8% (inactive)
O=C1CC(c2ccccc2)n2nc(NC(=O)c3ccccn3)nc2N1 (stereo not drawn),565,3.3% (inactive),-11.8% (inactive),108,16.2% (inactive),106,-0.605 (inactive),-3.9e-05 (inactive),0.00587 (inactive),9.98% (inactive),27.1% (inactive)
CCOc1ccc(OCc2cccc(C(=O)N3CCCC3)c2)cc1,488,0% (inactive),-4.9% (inactive),103,3.3% (inactive),106,-0.423 (inactive),-3.1e-05 (inactive),0.00502 (inactive),-43% (inactive),-105% (inactive)
COc1ccc(-c2ccc(-c3nnn(CC(C)=O)n3)cc2)cc1,277,-6.2% (inactive),-10.7% (inactive),111,-65% (inactive),130,-0.516 (inactive),-4.2e-05 (inactive),0.00693 (inactive),-41% (inactive),-130% (inactive)
